The values that follow come from PubChem BioAssay (NCI).

The panel holds about 79,000 compounds, 15% with a hit somewhere; the sample as a whole holds those more often. Values without a mark were called inactive. Active and inactive are the calls of the source. Cut-off read from the data, not from the text of the source: active = growth inhibition above about 70%; inactive = the rest.

Assay [1] in a line: NCI Yeast Anticancer Drug Screen. Data for the rad50 strain (AID 155).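 Note: 0% = growth of vehicle-only cultures of the same strain.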 Conditions: S. cerevisiae rad50 strain growth inhibition; at 50.0 µM; active compounds read high. A digest of the protocol:
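Vehicle-treated cultures provide the reference for the growth inhibition reported for compound-exposed, repair-deficient yeast.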

A short description of assay [2]: NCI Yeast Anticancer Drug Screen. Data for the mec2-1 strain (AID 157). Conditions: S. cerevisiae mec2-1 strain, at 50.0 µM, active compounds read high. Put shortly:
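Strain: mec2-1 (DNA repair/cell cycle alteration). Compound exposure, then growth measured; inhibition expressed relative to vehicle.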

Assay [3] in a line: NCI Yeast Anticancer Drug Screen. Data for the sgs1 mgt1 strain (AID 161).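 Note: 0% = growth of cultures given vehicle only.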 Conditions: S. cerevisiae sgs1 mgt1 strain, at 50.0 µM, active compounds read high. Put shortly: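 Read-out: growth inhibition vs vehicle controls. Cells: mutant yeast strain deficient in DNA damage repair.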
Assay [4] in a line: NCI Yeast Anticancer Drug Screen. Data for the cln2 rad14 strain (AID 165).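 Note: 0% = growth equal to vehicle treated cultures.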 Conditions: S. cerevisiae cln2 rad14 strain, at 50.0 µM, active compounds read high. A digest of the protocol:
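Compounds are applied to the cln2 rad14 yeast strain, and growth is then compared with that of vehicle-treated cultures to give inhibition.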

Assay [5] in a line: NCI Yeast Anticancer Drug Screen. Data for the bub3 strain (AID 167). Conditions: S. cerevisiae bub3 mutant strain, at 50.0 µM, active compounds read high. Put shortly:
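Mutant yeast screening strain plus compound; vehicle-treated cultures serve as the 0% inhibition reference.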

Assay [6] can be described thus: NCI Yeast Anticancer Drug Screen. Data for the mlh1 rad18 strain (AID 175). The conditions noted are these: S. cerevisiae mlh1 rad18 strain growth inhibition; at 50.0 µM; active compounds read high. A digest of the protocol:
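Read-out is yeast growth inhibition, calculated against vehicle-only controls. The compound was applied to a strain engineered with DNA damage repair alterations.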

Turning to `O=c1nc(N2CCSCC2)ccn1C1OC(CO)C(O)C1O` (centres undefined), the growth inhibition was -6.5% in assay [1]; -6.7% in assay [2]; -8.45% in assay [3]; -5.75% in assay [4]; -3.5% in assay [5]; -2.25% in assay [6].
With `Cc1cccc(C)c1NC(=O)C(=O)CC(=O)c1cccc([N+](=O)[O-])c1`, the growth inhibition in assay [1] is 45.4%; in assay [2], 11.9%; in assay [3], 2.2%; in assay [4], 24.4%; in assay [5], 19.2%; in assay [6], 40.9%.
As for `FS(F)(F)(F)(F)c1cccc(NC(=S)SCc2ccc(Cl)cc2)c1`, the growth inhibition is 43.6% in assay [1]; 24.8% in assay [2]; 39.8% in assay [3]; 32.4% in assay [4]; 6.8% in assay [5]; 30.1% in assay [6].
Take `O=S(=O)(c1ccc(Cl)cc1)N1CCN(S(=O)(=O)c2ccc(Cl)cc2)C1`: the growth inhibition in assay [1] was 2.05%; in assay [2], 8.1%; in assay [3], -14.3%; in assay [4] it was -21.6%; in assay [5], -0.05%; in assay [6] it was 15.6%.
With `COc1ccc(/C=C2/N=C(c3ccccc3)OC2=O)cc1`, the growth inhibition is -2.75% in assay [1]; -8.35% in assay [2]; -0.3% in assay [3]; -28.9% in assay [4]; -1.75% in assay [5]; -6.8% in assay [6].
As to `CCCCN(CCCC)C(=O)C(O)C(=O)N(CCCC)CCCC`, the growth inhibition was -5.05% in assay [1]; -13.8% in assay [2]; -4.4% in assay [3]; -9.6% in assay [4]; -13.3% in assay [5]; -3.8% in assay [6].
For the compound `CC1(C)OCCS1`, the growth inhibition was -4.2% in assay [1]; 18.1% in assay [2]; 6.7% in assay [3]; 18.6% in assay [4]; 20.6% in assay [5]; 13.9% in assay [6].
As for `CC(C)C1CSC2N1C(=O)C2(OCc1ccccc1)C1CC1` (centres undefined), the growth inhibition in assay [1] was 3.3%; in assay [2], -22.4%; in assay [3], -3.2%; in assay [4], -16.2%; in assay [5], -20.1%; in assay [6], 9.1%.
Consider `CC(C)C(NC(=O)c1cnc2ccccc2n1)C(=O)O` (centres undefined), for which the growth inhibition was -8.15% in assay [1]; -5.5% in assay [2]; 0.4% in assay [3]; -51.7% in assay [4]; 6.35% in assay [5]; 7.75% in assay [6].
In the case of `NNC(=S)NNc1ccccc1`, the growth inhibition in assay [1] was 12.2%; in assay [2] it was 42.4%; in assay [3], 56.1%; in assay [4] it was -2.65%; in assay [5] it was 20.4%; in assay [6] it was 42.7%.
For the compound `COc1ccc(NC(=O)CC/C(CC(=O)c2ccco2)=N/Nc2ccc([N+](=O)[O-])cc2[N+](=O)[O-])cc1`, the growth inhibition was 21.4% in assay [1]; -6.8% in assay [2]; -0.05% in assay [3]; 3.1% in assay [4]; 22.1% in assay [5]; 2.95% in assay [6].
Turning to `CC(C)(C)OC(=O)NC1CCC(C(C)(C)C)CC1` (centres undefined), the growth inhibition was 1.95% in assay [1]; -2.95% in assay [2]; -4% in assay [3]; 8.65% in assay [4]; 7.9% in assay [5]; 24.1% in assay [6].
As to `CCCNc1cc2c(cc1Br)-c1ccccc1C2=O`, the growth inhibition in assay [1] was -18.8%; in assay [2], -3%; in assay [3], -10.2%; in assay [4], -16.1%; in assay [5], 19.1%; in assay [6], -0.65%.
Consider `CCOC(=O)C(Cc1ccccc1C)(NC(C)=O)C(=O)OCC`, for which the growth inhibition in assay [1] was 6.65%; in assay [2] it was -0.25%; in assay [3], 7.35%; in assay [4], 4.1%; in assay [5], 1.4%; in assay [6] it was -11.2%.
For `CN1C(=O)N(C)C2(CCN(CC(CC3OCCO3)c3ccc(F)cc3)CC2)C1=O` (centres undefined), the growth inhibition in assay [1] is -15.8%; in assay [2], 7.85%; in assay [3] it was 0.4%; in assay [4] it was 2.5%; in assay [5] it was -6.8%; in assay [6] it was -1.55%.
Turning to `CC(C)(C)OC(=O)NC(C)(C)C(=O)NCCC(=O)O`, the growth inhibition in assay [1] was 0%; in assay [2], -70%; in assay [3], -1.8%; in assay [4], 3.35%; in assay [5], -15.2%; in assay [6] it was -13.5%.
On to `COc1ccc(N2C(=O)CSC2=S)cc1`, for which the growth inhibition is 58.6% in assay [1]; 0% in assay [2]; 24.1% in assay [3]; -9.15% in assay [4]; -4.85% in assay [5]; 33.1% in assay [6].
As to `Cc1cc(Cl)nc2ccc(Cc3ccc(Cl)cc3)cc12`, the growth inhibition in assay [1] was 16.7%; in assay [2] it was -2.65%; in assay [3], -5.2%; in assay [4] it was 11.9%; in assay [5] it was 11.1%; in assay [6], -10.1%.
As to `O=C(Oc1ccc([N+](=O)[O-])cc1)C(CSC(c1ccccc1)(c1ccccc1)c1ccccc1)N1C(=O)c2ccccc2C1=O` (centres undefined), the growth inhibition in assay [1] was 61.8%; in assay [2], 46.7%; in assay [3], 44.5%; in assay [4], 58.7%; in assay [5], 31.9%; in assay [6], 52.8%.
In the case of `CCOC(=O)c1ccc(NCc2nc3ccccc3nc2C)cc1`, the growth inhibition in assay [1] was -17.8%; in assay [2], -4%; in assay [3], -18%; in assay [4], -29.1%; in assay [5], 1.95%; in assay [6], -19.2%.
Take `Nc1cc(Cl)nc(Cl)n1`: the growth inhibition was 1.5% in assay [1]; -25.6% in assay [2]; 2.45% in assay [3]; 10.1% in assay [4]; -19.4% in assay [5]; 3.8% in assay [6].
Consider `COS(=O)(=O)OC1(SC)C=C(c2ccccc2)SS1` (centres undefined), for which the growth inhibition in assay [1] is 73% (active); in assay [2], 28.1%; in assay [3] it was 29.2%; in assay [4], 9.5%; in assay [5], 20.3%; in assay [6] it was 72.6% (active).
As to `CC1=NN(C(=O)CC(=O)Nc2ccc(C(=O)O)cc2)C(=O)C1N=Nc1ccc(S(N)(=O)=O)cc1` (centres undefined), the growth inhibition in assay [1] was -4.7%; in assay [2], -15.8%; in assay [3], -1.5%; in assay [4] it was -24.3%; in assay [5], 0.55%; in assay [6], -5.95%.
For the compound `COc1ccc2c(c1)CCC(c1nc3ccc(C)cc3[nH]c1=O)C2=O` (centres undefined), the growth inhibition in assay [1] is 7.95%; in assay [2], 8.5%; in assay [3], 7.95%; in assay [4], 9.1%; in assay [5] it was -4.65%; in assay [6] it was 22.6%.
For the compound `CC(=O)[OH+]c1c(I)cc(I)cc1C(=O)[O-].CC(=O)[OH+]c1c(I)cc(I)cc1C(=O)[O-].[Cu+2]`, the growth inhibition in assay [1] was -8.15%; in assay [2] it was 2.3%; in assay [3] it was -5.8%; in assay [4], -5%; in assay [5], 11.5%; in assay [6], 4.95%.
`CC(C)=CCc1c(O)ccc2ccc(=O)oc12`: the growth inhibition in assay [1] was 21.6%; in assay [2], 20.1%; in assay [3] it was 10.2%; in assay [4], 17.9%; in assay [5], 7.3%; in assay [6], 29.4%.
Consider `C/C(CC(O)(C(F)(F)F)C(F)(F)F)=N\O`, for which the growth inhibition in assay [1] is -29.8%; in assay [2], -51.2%; in assay [3], -20.4%; in assay [4], -15.9%; in assay [5] it was -19.5%; in assay [6], -5.65%.
Turning to `N#CCC(=O)N/N=C1/C(=O)N(c2cc(Cl)ccc2Cl)C(=O)C(=O)C1c1nc2ccccc2s1` (centres undefined), the growth inhibition in assay [1] is 42.8%; in assay [2], 27.8%; in assay [3], 38.1%; in assay [4] it was 19.9%; in assay [5] it was -0.5%; in assay [6], 51%.
As for `O=C(O)C(Oc1ccccc1)Oc1ccccc1`, the growth inhibition in assay [1] is -24.7%; in assay [2], -13.2%; in assay [3] it was -11.8%; in assay [4], 5.85%; in assay [5], 6.6%; in assay [6], -4.95%.
Regarding `CCC(C(=O)O)C(C)(C)C` (centres undefined), the growth inhibition in assay [1] is 6.8%; in assay [2], 0.55%; in assay [3] it was 1.8%; in assay [4], -4.9%; in assay [5], -0.3%; in assay [6] it was 9.3%.
`Cc1cccc(NC(=O)c2ccc(Cl)cc2Cl)n1` (tested in a mixture with another compound): the growth inhibition in assay [1] was -2.95%; in assay [2], -7.05%; in assay [3], 3.45%; in assay [4], -25.6%; in assay [5], 4.05%; in assay [6], 20.9%.
With `O=C(Cc1ccccc1)NN(Cc1ccccc1)Cc1ccccc1`, the growth inhibition is -14.8% in assay [1]; -0.85% in assay [2]; -2.95% in assay [3]; -10.8% in assay [4]; 23.9% in assay [5]; 0.5% in assay [6].
With `CC(=O)O[C@H]1C[C@]2(C)C(CCC3O[C@@]32C)[C@@]2(CC(c3ccoc3)OC2O)[C@@H]1C` (some centres undefined), the growth inhibition in assay [1] was -10.8%; in assay [2], -16.1%; in assay [3], -29.9%; in assay [4], -10.1%; in assay [5], -23.1%; in assay [6], -13.2%.
Consider `Nc1nc(N)c(NC(=O)CCCO)c(=O)[nH]1`, for which the growth inhibition in assay [1] was -3.95%; in assay [2] it was -2.35%; in assay [3], -13.3%; in assay [4], 6.8%; in assay [5] it was -23.8%; in assay [6], -53%.
With `O=C1CCNC/C1=C\c1ccccc1`, the growth inhibition was 6.25% in assay [1]; -14.3% in assay [2]; 8.9% in assay [3]; 13.4% in assay [4]; -19.2% in assay [5]; 6.55% in assay [6].
`CCCCCCCCCCCCCCCc1cc(OC)ccc1S(=O)(=O)O`: the growth inhibition in assay [1] is 22.6%; in assay [2] it was 5.8%; in assay [3], 15.9%; in assay [4], 30.9%; in assay [5], 3.1%; in assay [6] it was 15.6%.
For the compound `CSc1nc(NC2OCC(OC(C)=O)C(OC(C)=O)C2OC(C)=O)c(N=CC=Nc2c(NC3OCC(OC(C)=O)C(OC(C)=O)C3OC(C)=O)nc(SC)[nH]c2=O)c(=O)[nH]1` (centres undefined), the growth inhibition in assay [1] was 11.8%; in assay [2], -7.9%; in assay [3], -0.35%; in assay [4] it was 7.15%; in assay [5] it was -1.65%; in assay [6], 8.25%.
`CCCCCCCOc1ccc(/C=C\c2cc[n+](CCCCCCCC[n+]3ccc(/C=C\c4ccc(OCCCCCCC)cc4)cc3)cc2)cc1`: the growth inhibition in assay [1] is -22.4%; in assay [2] it was -7.95%; in assay [3], -14.2%; in assay [4], 22.7%; in assay [5] it was 8.1%; in assay [6], 10.2%.
Turning to `O=C/C(=C1/C=Cc2cc([N+](=O)[O-])ccc2S1)c1ccccc1`, the growth inhibition in assay [1] is -6.5%; in assay [2] it was -18.8%; in assay [3] it was -11%; in assay [4] it was -14.8%; in assay [5], -9.05%; in assay [6], -6.6%.
